Measured values: PubChem BioAssay (Tox21)
Results filed as inconclusive are left out. The source holds several records for some structures; these can differ, active in one and inactive in another. Activity calls are given as the source filed them. Unless noted, the call rests on the fitted dose curve; in most records, active means well fitted curve in the direction sought with a large enough effect in the repeat runs; inconclusive means weak or mixed curves; inactive means no such curve, though single readings can be large; an effect the other way counts as inactive or inconclusive.

How the values were obtained:
[1] = qHTS assay to identify small molecule antagonists of the sonic hedgehog signaling (Shh) pathway (AID 1259369; calls by dose curve; further: nearly all actives have a fitted effect of over 45% in size)
Summary of the method: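 NIH/3T3-derived 3T3Gli1-Luc cells with stably integrated Gli1-Luc reporter were preincubated 4hr at 37 C, then given compounds in DMSO plus Shh conditioned medium and incubated 24hr. Firefly luciferase luminescence read after 30min reagent at room temperature.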

[2] = qHTS assay to identify small molecule agonists of the androgen receptor (AR) signaling pathway in the presence of an antagonist - cell viability counter screen (AID 1259379); further: nearly all actives have a fitted effect of over 25% in size; further: potency means the concentration at half of the fitted maximal effect; on activity change, negative = cytotoxicity: series mostly up to about 92 µM
Summary of the method: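 MDA-kb2 human breast carcinoma cells (stable MMTV-luciferase, AR/GR responsive) were seeded 3,000 cells/well, pre-incubated 5 hr at 37C without CO2, then given 3.0uM nilutamide and compounds at 15 concentrations for 16 hr. Viability was read by CellTiter-Fluor fluorescence.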

[3] = qHTS assay to identify small molecule agonists of the estrogen receptor beta (ER-beta) signaling pathway - cell viability counter screen (AID 1259380); further: nearly all actives have a fitted effect of over 30% in size
Summary of the method: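 ER-beta-UAS-bla HEK293T cells in medium with 2% charcoal-stripped FBS were preincubated 6 hr at 37C, dosed with compound in DMSO for 16 hr, then after the bla read, CellTiter-Glo was added for 30 min at room temperature; luminescence recorded.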

[4] = qHTS assay to identify small molecule antagonists of the estrogen receptor beta (ER-beta) signaling pathway - cell viability counter screen (AID 1259382);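 further: HEK293T cells carrying ER-beta-UAS-bla reporter stimulated with estradiol; series mostly up to about 92 µM; nearly all actives have a fitted effect of over 55% in size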
Summary of the method: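 ER-beta-UAS-bla HEK293T cells (2,000/well, 2% charcoal-stripped FBS) were pre-incubated 6 hr at 37C, then given compound plus 1nM final 17-beta-estradiol for 16 hr. Viability was read in the same wells by CellTiter-Glo luminescence after 30 min at room temperature.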

[5] = qHTS assay to identify small molecule agonists or antagonists of the thyroid stimulating hormone receptor (TSHR) signaling pathway - wild type cell line counter screen (AID 1259384; calls by dose curve)
Summary of the method: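 Wild-type Hek293 cells, 800/well, 18 h at 37C, then compound with Ro20-1724 for 30 min RT. cAMP by HTRF (cAMP-d2/anti-cAMP cryptate), 1 h RT, fluorescence read. 15 concentrations, triplicates.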

[6] = target: Thyrotropin receptor (Homo sapiens) (UniProt P16473); experiment: qHTS assay to identify small molecule antagonists of the thyroid stimulating hormone receptor (TSHR) signaling pathway (AID 1259385; calls by dose curve; further: nearly all actives have a fitted effect of over 20% in size)
Chain of Thyrotropin receptor (Homo sapiens) (P16473 whole entry, looked up): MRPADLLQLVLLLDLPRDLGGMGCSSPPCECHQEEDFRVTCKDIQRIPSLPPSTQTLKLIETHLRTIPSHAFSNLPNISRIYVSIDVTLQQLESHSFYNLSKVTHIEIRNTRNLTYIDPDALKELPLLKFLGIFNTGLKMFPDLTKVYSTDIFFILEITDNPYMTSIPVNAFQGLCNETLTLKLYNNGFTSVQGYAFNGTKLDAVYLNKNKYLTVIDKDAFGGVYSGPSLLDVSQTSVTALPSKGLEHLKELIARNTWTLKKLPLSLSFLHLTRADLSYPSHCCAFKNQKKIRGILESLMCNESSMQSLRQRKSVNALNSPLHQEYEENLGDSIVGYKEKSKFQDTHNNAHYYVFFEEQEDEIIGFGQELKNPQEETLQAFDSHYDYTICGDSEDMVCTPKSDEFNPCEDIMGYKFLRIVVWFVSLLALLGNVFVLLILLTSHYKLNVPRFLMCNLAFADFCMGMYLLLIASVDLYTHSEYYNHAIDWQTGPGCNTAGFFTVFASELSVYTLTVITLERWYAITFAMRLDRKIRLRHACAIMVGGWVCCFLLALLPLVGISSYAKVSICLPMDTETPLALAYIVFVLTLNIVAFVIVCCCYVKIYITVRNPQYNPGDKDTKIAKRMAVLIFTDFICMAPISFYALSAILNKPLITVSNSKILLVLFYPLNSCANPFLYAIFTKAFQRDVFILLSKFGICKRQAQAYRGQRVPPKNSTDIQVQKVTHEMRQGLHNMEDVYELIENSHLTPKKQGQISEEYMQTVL
Summary of the method: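 TSHR-HEK293 cells (800/well) plated 18 h, then compounds with Ro20-1724 and TSH at 1.5 ng/mL final, 30 min at room temperature. cAMP quantified by HTRF (cAMP-d2/anti-cAMP-cryptate, 1 h); 15 concentrations in triplicate.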

[7] = qHTS assay to identify small molecule agonists of the estrogen receptor alpha (ER-alpha) signaling pathway in the presence of an antagonist - cell viability counter screen (AID 1259386);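 further: series mostly up to about 92 µM; cells exposed to compounds for 22 h at 37 °C before the viability read; nearly all actives have a fitted effect of over 30% in size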
Summary of the method: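 VM7Luc4E2 cells (endogenous full-length ER-alpha, 4×ERE-luciferase) were held 5 days in phenol red-free medium with 10% charcoal-stripped FBS, plated, then given 10.0nM ICI-182,780 and compounds at 15 concentrations for 22hr at 37C; viability read by CellTiter-Fluor fluorescence.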

[8] = target: Progesterone receptor (Homo sapiens) (UniProt P06401); experiment: qHTS assay to identify small molecule agonists of the progesterone receptor (PR) signaling pathway (AID 1346784; calls by dose curve; further: nearly all actives have a fitted effect of over 30% in size; further: potency means the concentration at half of the fitted maximal effect)
Chain of Progesterone receptor (Homo sapiens) (P06401 whole entry, looked up): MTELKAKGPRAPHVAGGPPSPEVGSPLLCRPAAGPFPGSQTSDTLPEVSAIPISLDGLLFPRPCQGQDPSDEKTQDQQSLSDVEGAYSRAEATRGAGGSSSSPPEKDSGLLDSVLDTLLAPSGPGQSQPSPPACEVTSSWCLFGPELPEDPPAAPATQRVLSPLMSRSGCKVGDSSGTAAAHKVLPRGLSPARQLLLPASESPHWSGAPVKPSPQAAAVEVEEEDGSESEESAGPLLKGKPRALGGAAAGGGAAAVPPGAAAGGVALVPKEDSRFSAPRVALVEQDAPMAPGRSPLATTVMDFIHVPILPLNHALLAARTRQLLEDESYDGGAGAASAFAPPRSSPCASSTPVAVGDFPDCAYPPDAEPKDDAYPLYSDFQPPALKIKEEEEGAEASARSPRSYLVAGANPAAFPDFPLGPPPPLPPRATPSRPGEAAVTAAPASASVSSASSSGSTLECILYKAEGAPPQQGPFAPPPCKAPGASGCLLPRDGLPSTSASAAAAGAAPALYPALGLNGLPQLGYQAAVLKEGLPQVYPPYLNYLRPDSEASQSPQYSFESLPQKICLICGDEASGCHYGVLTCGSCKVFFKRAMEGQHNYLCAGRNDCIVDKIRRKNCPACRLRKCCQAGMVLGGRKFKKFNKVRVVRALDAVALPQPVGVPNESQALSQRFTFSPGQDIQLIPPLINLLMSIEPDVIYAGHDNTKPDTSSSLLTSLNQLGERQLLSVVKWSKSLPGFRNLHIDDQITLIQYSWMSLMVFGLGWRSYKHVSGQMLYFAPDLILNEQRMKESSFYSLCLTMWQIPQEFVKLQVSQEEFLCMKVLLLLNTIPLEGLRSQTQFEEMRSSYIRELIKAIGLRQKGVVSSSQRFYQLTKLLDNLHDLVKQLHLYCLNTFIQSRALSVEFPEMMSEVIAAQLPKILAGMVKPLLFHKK
Summary of the method: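 Cells (PR-UAS-bla HEK 293T, GripTite) were plated in assay medium containing 2% charcoal-stripped FBS and incubated 6 hr. Test compounds in DMSO were added for 16 hr at 37C. FRET substrate was then loaded for 2 hr at room temperature before fluorescence reading.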

[9] = qHTS assay to identify small molecule antagonists of the progesterone receptor (PR) signaling pathway - cell viability counter screen (AID 1346798); further: series mostly up to about 92 µM; nearly all actives have a fitted effect of over 50% in size
Summary of the method: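 Counter screen for cytotoxicity: viability of PR-UAS-bla HEK293T cells was measured with CellTiter-Glo luminescence following 16 hr compound exposure in the presence of R5020.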

[10] = qHTS assay to identify small molecule agonists of the progesterone receptor (PR) signaling pathway - cell viability counter screen (AID 1346799; calls by dose curve; further: nearly all actives have a fitted effect of over 45% in size)
Summary of the method: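 Cells (PR-UAS-bla HEK293T) are plated at 3,000/well in 2% charcoal-stripped FBS medium, rested 6 hr, dosed and incubated 16 hr at 37C. CellTiter-Glo is then added and luminescence measured after 30 min at room temperature.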

[11] = qHTS assay to identify small molecule antagonists of the TGF-beta/Smad signaling pathway - cell viability counter screen (AID 1346824); further: nearly all actives have a fitted effect of over 50% in size
Summary of the method: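 SBE-bla HEK 293T cells, incubated overnight, then compound plus 0.25 ng/mL TGF-beta1 (stock added) for 5 hr at 37 C. Viability was read in the same wells by CellTiter-Glo luminescence after 30 min at room temperature.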

[12] = qHTS assay to identify small molecule agonists of the TGF-beta/Smad signaling pathway - cell viability counter screen (AID 1346829); further: top concentration of the series differs between compounds; nearly all actives have a fitted effect of over 45% in size
Summary of the method: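 Here the cytotoxicity of library compounds is measured in SBE-bla HEK 293T cells treated for 5 hr, using CellTiter-Glo added to wells already read for the beta-lactamase reporter.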

[13] = target: Estrogen receptor (Homo sapiens) (UniProt P03372); experiment: qHTS assay to identify small molecule agonists of the estrogen receptor alpha (ER-alpha) signaling pathway in the presence of an antagonist (AID 1259383; calls by dose curve; further: nearly all actives have a fitted effect of over 15% in size; further: potency means the concentration at half of the fitted maximal effect; on activation: top concentration of the series differs between compounds)
Chain of Estrogen receptor (Homo sapiens) (P03372 whole entry, looked up): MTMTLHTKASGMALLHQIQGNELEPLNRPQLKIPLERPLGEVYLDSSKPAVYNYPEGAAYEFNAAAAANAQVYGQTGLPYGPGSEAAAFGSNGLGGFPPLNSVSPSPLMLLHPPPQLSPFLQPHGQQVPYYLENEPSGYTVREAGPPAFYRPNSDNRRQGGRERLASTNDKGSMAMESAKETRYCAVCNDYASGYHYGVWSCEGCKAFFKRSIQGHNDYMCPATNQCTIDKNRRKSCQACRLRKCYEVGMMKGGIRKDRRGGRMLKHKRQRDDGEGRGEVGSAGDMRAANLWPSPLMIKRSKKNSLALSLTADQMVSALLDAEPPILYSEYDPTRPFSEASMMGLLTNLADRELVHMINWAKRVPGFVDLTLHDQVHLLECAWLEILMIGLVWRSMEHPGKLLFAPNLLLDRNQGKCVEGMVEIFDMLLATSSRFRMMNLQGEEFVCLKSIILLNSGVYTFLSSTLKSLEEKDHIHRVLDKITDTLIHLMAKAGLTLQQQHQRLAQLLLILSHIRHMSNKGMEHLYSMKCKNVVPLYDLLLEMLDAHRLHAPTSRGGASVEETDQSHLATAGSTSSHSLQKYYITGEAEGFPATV
Summary of the method: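 VM7Luc4E2 cells (endogenous full-length ER-alpha, 4×ERE-luciferase) were precultured 5 days in phenol red-free medium with 10% charcoal-stripped FBS, given 10.0nM ICI-182,780 (final), then treated with compounds at 15 concentrations for 22hr at 37C; luminescence read with ONE-Glo.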

[14] = target: Progesterone receptor (Homo sapiens) (UniProt P06401); experiment: qHTS assay to identify small molecule antagonists of the progesterone receptor (PR) signaling pathway (AID 1346795; active means well fitted inhibition curve with a large enough effect in the signal ratio in the repeat runs, not every such curve was filed as active; the % refers to the signal ratio)
Summary of the method: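 Antagonist mode: compounds tested against 1 nM (final) promegestone stimulation in HEK293T cells expressing PR-UAS-bla reporter, 16 hr at 37C, 5% CO2; beta-lactamase activity detected via B/G FRET substrate after 2 hr at room temperature.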

[15] = qHTS assay to identify small molecule agonists of the TGF-beta/Smad signaling pathway (AID 1346859; active means well fitted activation curve with a large enough effect in the signal ratio in the repeat runs, not every such curve was filed as active; the % refers to the signal ratio; further: series mostly up to about 77 µM)
Summary of the method: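 Reporter line: HEK 293T with stably integrated SBE-controlled beta-lactamase. Compound exposure lasts 5 hr at 37 C and 5% CO2; substrate loading follows for 2 hr at room temperature, with emission read at 460 and 530 nm.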

[16] = target: Thyrotropin-releasing hormone receptor (Homo sapiens) (UniProt P34981); experiment: qHTS assay to identify small molecule antagonists of the thyrotropin-releasing hormone receptor (TRHR) signaling pathway (AID 1346877; active means well fitted inhibition curve with a large enough effect in the repeat runs, not every such curve was filed as active; further: series mostly up to about 51 µM)
Chain of Thyrotropin-releasing hormone receptor (Homo sapiens) (P34981 whole entry, looked up): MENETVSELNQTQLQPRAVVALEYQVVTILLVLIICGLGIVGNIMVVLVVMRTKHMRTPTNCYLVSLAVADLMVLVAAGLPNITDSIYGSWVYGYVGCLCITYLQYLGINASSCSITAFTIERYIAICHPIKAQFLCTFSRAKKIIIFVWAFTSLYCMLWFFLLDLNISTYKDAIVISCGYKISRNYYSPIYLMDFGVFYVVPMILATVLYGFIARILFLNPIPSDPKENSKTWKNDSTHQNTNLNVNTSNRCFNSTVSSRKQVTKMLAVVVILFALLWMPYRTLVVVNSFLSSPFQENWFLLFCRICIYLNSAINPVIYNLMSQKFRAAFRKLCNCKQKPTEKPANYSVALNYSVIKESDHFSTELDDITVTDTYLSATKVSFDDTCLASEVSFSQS
Summary of the method: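 TRHR-expressing HEK293 cells were seeded, cultured 18 h at 37 °C, then loaded with calcium dye for 2 h. Compounds were pre-incubated 5 min at room temperature before 1 nM TRH (final) was added, and kinetic fluorescence was recorded for 3 min.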

[17] = target: Thyrotropin-releasing hormone receptor (Homo sapiens) (UniProt P34981); experiment: qHTS assay to identify small molecule agonists of the thyrotropin-releasing hormone receptor (TRHR) signaling pathway (AID 1346891; calls by dose curve; further: series mostly up to about 58 µM)
Summary of the method: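 Cells: TRHR-Hek293, seeded and incubated 18 h. Dye loading: 2 h at 37 °C. Compound added from DMSO stock by pin tool. Read-out: kinetic calcium fluorescence over 3 min.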

[18] = target: Androgen receptor (Homo sapiens) (UniProt P10275); experiment: qHTS assay to identify small molecule agonists of the androgen receptor (AR) signaling pathway in the presence of an antagonist (AID 1259381; calls by dose curve; further: nearly all actives have a fitted effect of over 15% in size)
Chain of Androgen receptor (Homo sapiens) (P10275 whole entry, looked up): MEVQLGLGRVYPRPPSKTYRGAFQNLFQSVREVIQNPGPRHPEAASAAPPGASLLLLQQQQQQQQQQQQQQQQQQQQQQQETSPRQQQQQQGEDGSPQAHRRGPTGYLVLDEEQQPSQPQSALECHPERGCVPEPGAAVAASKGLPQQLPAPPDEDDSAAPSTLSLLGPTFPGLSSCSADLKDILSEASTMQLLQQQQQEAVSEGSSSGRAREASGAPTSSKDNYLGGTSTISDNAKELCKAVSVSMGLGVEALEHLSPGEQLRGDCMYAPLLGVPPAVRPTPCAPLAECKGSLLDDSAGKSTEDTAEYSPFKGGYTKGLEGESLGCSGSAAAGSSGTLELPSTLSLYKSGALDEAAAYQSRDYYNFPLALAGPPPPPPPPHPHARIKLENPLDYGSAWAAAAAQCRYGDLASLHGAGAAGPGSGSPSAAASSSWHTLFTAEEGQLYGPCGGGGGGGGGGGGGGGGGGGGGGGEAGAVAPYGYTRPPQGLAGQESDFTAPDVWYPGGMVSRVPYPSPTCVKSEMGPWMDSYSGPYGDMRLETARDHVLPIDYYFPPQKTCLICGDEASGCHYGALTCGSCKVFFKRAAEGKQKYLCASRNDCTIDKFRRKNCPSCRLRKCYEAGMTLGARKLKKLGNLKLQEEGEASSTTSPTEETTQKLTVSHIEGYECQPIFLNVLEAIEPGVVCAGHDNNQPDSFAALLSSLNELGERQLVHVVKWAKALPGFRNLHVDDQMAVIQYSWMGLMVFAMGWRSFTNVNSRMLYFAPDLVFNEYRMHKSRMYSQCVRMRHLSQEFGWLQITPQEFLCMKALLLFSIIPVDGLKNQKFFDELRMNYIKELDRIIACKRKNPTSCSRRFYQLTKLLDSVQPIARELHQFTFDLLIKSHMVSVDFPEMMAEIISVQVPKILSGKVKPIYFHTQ
Summary of the method: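 MDA-kb2 human breast carcinoma cells carrying an MMTV-luciferase reporter (AR- and GR-responsive) were treated with compounds at 15 concentrations plus 3.0uM final nilutamide for 16hr at 37C without CO2; luminescence was read after ONE-Glo addition.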
On the % scale 0 is the no-effect control and ±100 the full control effect.

O=C1O[C@H]([C@H](O)CO)C(O)=C1O
inactive: Potency [1] | Potency [2] | Potency [3] | Potency [4] | Potency [5] | Potency [6] | Potency [7] | Potency [8] | Potency [9] | Potency [10] | Potency [11] | Potency [12]

OC1CCCCC1
inactive: Potency [1] | Potency [2] | Potency [4] | Potency [13] | Potency [5] | Potency [6] | Potency [7] | Potency [8] | Potency [14] | Potency [9] | Potency [10] | Potency [11] | Potency [12] | Potency [15]

CCn1cc(C(=O)O)c(=O)c2cc3c(cc21)OCO3
active: Potency [8] 1240 nM
inactive: Potency [1] | Potency [2] | Potency [3] | Potency [4] | Potency [5] | Potency [6] | Potency [7] | activation [8] -1.39% [at 19 µM] | Potency [9] | activity change, negative = cytotoxicity [10] -0.681% [at 19 µM] | Potency [12] | Potency [15] | Potency [16] | outcome [17]

CC(=O)OC(C)(C)C1CC=C(C)CC1 (configuration not stated)
inactive: Potency [1] | Potency [2] | Potency [3] | Potency [4] | Potency [13] | Potency [5] | Potency [6] | Potency [7] | Potency [8] | Potency [14] | Potency [9] | Potency [11] | Potency [12] | Potency [16] | outcome [17]

O=c1c(O)c(-c2ccc(O)c(O)c2)oc2cc(O)cc(O)c12
48.6 µM (active) and inactive: Potency [2]
inactive: Potency [1] | Potency [3] | Potency [4] | Potency [5] | Potency [6] | Potency [7] | Potency [8] | Potency [9] | Potency [11] | Potency [15] | Potency [16] | outcome [17]
24.4 µM (active) and inactive: Potency [13]

CCCOC(=O)NCCCN(C)C
inactive: Potency [1] | Potency [2] | Potency [3] | Potency [4] | Potency [5] | Potency [6] | Potency [7] | Potency [9] | Potency [12] | Potency [15]

Cc1cc(C)c(O)c(C)c1
inactive: Potency [1] | Potency [2] | Potency [4] | Potency [13] | Potency [5] | Potency [6] | Potency [7] | Potency [8] | Potency [14] | Potency [9] | Potency [12] | Potency [16] | outcome [17]

Cc1ccccc1Cl
inactive: Potency [1] | Potency [2] | outcome [18] | Potency [4] | Potency [13] | Potency [5] | Potency [6] | Potency [7] | Potency [9] | Potency [10] | Potency [12] | Potency [15]

NC(N)=S
inactive: Potency [1] | Potency [2] | Potency [3] | Potency [4] | Potency [13] | Potency [5] | Potency [6] | Potency [7] | Potency [8] | Potency [9] | Potency [12] | Potency [15] | Potency [16] | outcome [17]

Nc1cccc(N)n1
inactive: Potency [1] | Potency [2] | Potency [3] | Potency [4] | Potency [13] | Potency [5] | Potency [6] | Potency [7] | Potency [8] | Potency [9] | Potency [10] | Potency [12] | Potency [15]
